The values that follow come from PubChem BioAssay (NCI).

The panel holds about 83,000 compounds, 20% with a hit somewhere; the sample as a whole holds those more often.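 Method: cells in 96-well plates; compound added at one concentration; 48 h incubation; percent growth measured; values under 10 scored active.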 Activity calls are given as the source filed them.

The assay deals with DU-145 prostate. The assay can be described thus: NCI-60 one-dose screen, 48 h (100 = growth as untreated, 0 = no growth, -100 = all killed). As to conditions: 10 µM.
For the molecule `CCN1CCN(CCC(=O)Nc2cccc(-n3cc(-c4ccncc4)c(-c4ccc(Cl)c(OC)c4)n3)c2)CC1`, the growth was 12.4% (inactive).

As for `Nc1ccn(Cc2nnc(CCC(=O)c3nc4ccccc4[nH]3)o2)c(=O)n1`, the growth is 98.4% (inactive).

As to `Cc1ccc2nc(Cl)c(-c3nc4ccccc4o3)cc2c1`, the growth is 103% (inactive).

Regarding `C/C=C/CSC(C)(C)C(=O)NC`, the growth is 103% (inactive).

For `COc1cc2c(Nc3ccc(S(N)(=O)=O)cc3)ncnc2c(OC)c1OC`, the growth is 107% (inactive).

Regarding `CC(=O)OC1C=CC(OC(C)=O)O1` (centres undefined), the growth was 101% (inactive).

Regarding `CC(=O)C1N=NCC1c1ccccc1` (centres undefined), the growth was 110% (inactive).

As to `O=C(CN(C1CCCCC1)C1CCCCC1)Nc1ccc(S(=O)(=O)c2ccc(NC(=O)CN(C3CCCCC3)C3CCCCC3)cc2)cc1`, the growth was -47.9% (active).

`Cc1c[nH]c(=O)n(Cc2nnc(CCC(=O)c3nc4ccccc4[nH]3)o2)c1=O`: the growth was -35.3% (active).

Turning to `O=C(CCn1cnc2c(cc(-c3ccccc3)n2-c2ccccc2)c1=O)Nc1ccc(F)cc1`, the growth was 85.9% (inactive).

Regarding `CN(C)CCOc1cccc(NC2=C(Cl)C(=O)C(Nc3cccc(OCCN(C)C)c3)=C(Cl)C2=O)c1`, the growth is -100% (active).

For `CN1CCN(CCC(=O)Nc2cccc(-n3cc(-c4ccncc4)c(-c4ccc(Cl)c(O)c4)n3)c2)CC1`, the growth was 25.8% (inactive).

Consider `CC(=O)Nc1ccc(CC[C@H]2CCC/C=C/[C@@H]3C[C@H](O)C[C@H]3[C@H](O)/C=C/C(=O)O2)cc1`, for which the growth is 22.9% (inactive).

As for `CN(C)CCN(Cc1ccccc1)c1ccc2ccccc2n1`, the growth is 107% (inactive).
